# Assay results: the supplement of paper PMC12645437, “Orthogonal IMiD-Degron Pairs Induce Selective Protein Degradation in Cells” (ACS Chemical Biology, 2025)
# The full ranking holds about 8,300 sequences; the median of “log2 fold change of degron read counts, EGFP-low vs EGFP+ sorted cells (limma voom), compound-induced degradation” is about -1.1, and the highest 2% start at about 3.2. Only a selection was taken, and the highest values are over-represented in it overall.
# T1: CRBN, Q96SW2
# T1 chain: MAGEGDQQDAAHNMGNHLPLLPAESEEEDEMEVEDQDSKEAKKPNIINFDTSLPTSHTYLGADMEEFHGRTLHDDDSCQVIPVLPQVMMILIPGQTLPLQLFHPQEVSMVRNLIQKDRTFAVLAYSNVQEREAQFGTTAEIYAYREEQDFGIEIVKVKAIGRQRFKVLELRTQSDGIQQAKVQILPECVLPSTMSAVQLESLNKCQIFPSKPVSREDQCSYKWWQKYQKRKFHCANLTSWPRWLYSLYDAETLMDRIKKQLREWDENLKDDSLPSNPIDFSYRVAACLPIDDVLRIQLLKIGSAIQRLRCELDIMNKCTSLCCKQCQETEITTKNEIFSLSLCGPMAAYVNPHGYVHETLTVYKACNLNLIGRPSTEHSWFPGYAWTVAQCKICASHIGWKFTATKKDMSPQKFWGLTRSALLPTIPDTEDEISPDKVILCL
# Target: T1, CRBN, Q96SW2
# Test: log2 fold change of degron read counts, EGFP-low vs EGFP+ sorted cells (limma voom), compound-induced degradation; higher = more compound-induced degradation of the degron-EGFP fusion; degrons are variants of IKZF1/3 zinc finger 2; compound dose not given here
# Conditions: Jurkat, 18 h
# [1] = compound: compound 19 (5-tert-butyl-thalidomide)
# [2] = compound: compound 22 (5-morpholino-thalidomide)
# [3] = compound: compound 33 (diphenyl IMiD analogue)
# 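Also: pooled lentiviral library of zinc finger degron-EGFP fusions in mCherry-positive Jurkat cells, FACS-sorted after compound exposure, with degron abundance counted by next-generation sequencing.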
Sequence,log2 fold change of degron read counts [1],log2 fold change of degron read counts [2],log2 fold change of degron read counts [3],log2 fold change of degron read counts (compound: thalidomide)
"FQCPICGRGFTQKGNLLRHIKL [46F_47Q_49P_50I_52G_53R_54G_55F_67L_, Q9UKT9]",-0.816,-0.908,-0.112,1.8
"FQCEICGAVFTQKGNLLRHIKL [46F_47Q_49E_50I_52G_53A_54V_55F_67L_, Q9UKT9]",0.132,2.71,2.34,3.22
"FGCDQCGAWFTQKGNLLRHIKL [46F_47G_49D_50Q_52G_53A_54W_55F_67L_, Q9UKT9]",-2.44,-2.82,-1.38,-2.3
"FMCEICGHQFTQKGNLLRHIKL [46F_47M_49E_50I_52G_53H_54Q_55F_67L_, Q9UKT9]",-3.75,-3.29,-1.95,-1.87
"FCCNQCGRVFTQKGNLLRHIKL [46F_47C_49N_50Q_52G_53R_54V_55F_67L_, Q9UKT9]",-2.29,-2.57,-2.1,-2.12
"FLCNQCGRCFTQKGNLLRHIKL [46F_47L_49N_50Q_52G_53R_54C_55F_67L_, Q9UKT9]",-1.41,-1.61,-3.08,-2.11
"FVCPQCGAIFTQKGNLLRHIKL [46F_47V_49P_50Q_52G_53A_54I_55F_67L_, Q9UKT9]",-2.01,-1.63,-0.464,-0.946
"FNCPICGASFTQKGNLLRHIKL [46F_47N_49P_50I_52G_53A_54S_55F_67L_, Q9UKT9]",2.84,1.58,1.33,0.876
"FLCPICGASFTQKGNLLRHIKL [46F_47L_49P_50I_52G_53A_54S_55F_67L_, Q9UKT9]",1.51,0.569,1.64,1.57
"FECDICGASFTQKGNLLRHIKL [46F_47E_49D_50I_52G_53A_54S_55F_67L_, Q9UKT9]",0.774,-2.24,-0.436,-0.0103
"FCCDICGASFTQKGNLLRHIKL [46F_47C_49D_50I_52G_53A_54S_55F_67L_, Q9UKT9]",2.32,1.84,0.871,0.402
"FKCPICGASFTQKGNLLRHIKL [46F_47K_49P_50I_52G_53A_54S_55F_67L_, Q9UKT9]",1.49,-0.57,-1.45,0.422
"FDCPICGASFTQKGNLLRHIKL [46F_47D_49P_50I_52G_53A_54S_55F_67L_, Q9UKT9]",3.04,1.06,1.22,1.9
"FWCDICGASFTQKGNLLRHIKL [46F_47W_49D_50I_52G_53A_54S_55F_67L_, Q9UKT9]",3.28,3.69,1.52,-0.347
"FWCPICGASFTQKGNLLRHIKL [46F_47W_49P_50I_52G_53A_54S_55F_67L_, Q9UKT9]",3.29,3.64,2.28,1.35
"FQCDICGASFTQKGNLLRHIKL [46F_47Q_49D_50I_52G_53A_54S_55F_67L_, Q9UKT9]",1.07,1.92,1.15,2.99
"FQCPICGASFTQKGNLLRHIKL [46F_47Q_49P_50I_52G_53A_54S_55F_67L_, Q9UKT9]",2.55,2.88,2.76,3.79
"FYCPICGASFTQKGNLLRHIKL [46F_47Y_49P_50I_52G_53A_54S_55F_67L_, Q9UKT9]",3.25,3.43,2.54,1.24
